The sample as a whole holds a higher share of hits than the screen did.
Pf Dd2 growth: Plasmodium falciparum Dd2 growth inhibition | P. falciparum Dd2 growth, SYBR Green, 72 h | Potency, µM (doses to about 28.9 µM), without a hit: top-dose activity, negative = inhibition, hits mostly inhibitors | 4.3% of 120,000 active | AID 1347417; active = well fitted inhibition curve with a large enough effect;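 note: plate controls were DMSO vehicle for no effect and reference drug for full effect; nearly all actives have a fitted effect of over 65% in size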
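Readout: SYBR Green fluorescence, 485 nm excitation, 535 nm emission, after ~16 h lysis at 37C. Before that, Dd2-infected red cells (2.5% hematocrit) grew 72 h with compound, 29 uM top final concentration.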
* = called active by the depositor; i = inactive; [ ] = remark or other dose. Potency is the fitted concentration of half-maximal effect.

SMILES	Pf Dd2 growth
COc1ccccc1-c1nc(-c2nnn3c2COC(c2ccccc2Cl)C3)no1 (stereo not given)	-5%
C=C[C@H]1CN2CC[C@H]1C[C@@H]2CNC(=O)Nc1ccc(C(C)=O)cc1	-31%[44.1 µM]
CN(Cc1ccccc1)C(=O)[C@H]1O[C@H](CCN2CCOCC2)CC[C@@H]1O	-11%[44.1 µM]
COc1ccc(-c2nc(C3CC3)nc3c2CCN(CC2CCCCC2)CC3)cc1	i
CCN(C(=O)c1sc2nc3n(c(=O)c2c1C)CCCCC3)c1ccc(OC)cc1	-8%
O=C(NCc1ccc(F)cc1Cl)c1cc2n(n1)CC(c1ccc3c(c1)OCO3)OC2 (stereo not given)	-6%
COc1ccc(-c2cc([C@H]3CN4CC[C@H]3C[C@@H]4CNC(=O)c3ccco3)n(C)n2)cc1OC	i
C=Cc1ccc(CSc2nc(-c3ccc(OC)cc3)nc3c2Cc2c(CO)cnc(C)c2O3)cc1	3.2µM*
O=C(C[C@@H]1CCNC[C@@H]1Cc1cc(-c2ccccc2)on1)N1CCC(n2c(=O)[nH]c3ccccc32)CC1	-16%
CCc1nc2c(c(-c3ccc(O)cc3)n1)CCN(Cc1ccncc1)CC2	i
COc1cccc(CNC(=O)N2CCCC(Cn3cnc4cccnc43)C2)c1 (stereo not given)	13%
CCN1CCCCC12Cc1ccccc1CN(C(=O)Cc1ccc(OC)cc1)C2 (stereo not given)	11µM*
COc1cccc(C(=O)NCC2CCCN(C/C(C)=C/c3ccccc3)C2)c1OC (stereo not given)	-11%
O=c1[nH]c(N2CCOCC2)nc2c1CCN(Cc1cccc(Br)c1)CC2	-5%[5.79 µM]
COc1ccccc1NC(=O)c1cc2c(n1C)CCN(Cc1ccc(F)cc1)C2	-10%
CN1Cc2cccn2CC1CNC(=O)c1ccccc1 (stereo not given)	11µM*
C[S+](=O)([O-])N1Cc2ccccc2CC12CN(C(=O)c1ccc(Cl)nc1)C2	-20%
Cc1cccc(NC(=O)CSc2nc3ccc(NC(=O)CCc4ccccc4)cc3s2)c1	11%
O=C(CCn1cnnn1)N1CCCC(CCc2cccc(C(F)(F)F)c2)C1 (stereo not given)	-16%
COc1cccc(-n2c(SCC(=O)N3CCCCC3)nc3c([nH]c4ccccc43)c2=O)c1	-3%
O=C(NC1CCCC1)c1ccc2c(c1)N(Cc1ccccc1F)C(=O)c1ccccc1S2	i
CCn1cnnc1CC1CCN(C(=O)C2CCCCC2)C1 (stereo not given)	14%
CCOC(=O)c1cccc(NC(c2nnc(-c3ccccc3)o2)c2ccccc2F)c1 (stereo not given)	i
CN(C(=O)CN1C(=O)NC2(CCC(C(C)(C)C)CC2)C1=O)c1ccccc1 (stereo not given)	i
COc1ccc(-c2nc(C3CC3)nc3c2CCN(Cc2ccc(F)cc2)CC3)cc1	7.1µM*
SMILES	Pf Dd2 growth
O=C(N[C@@H]1CNCCC[C@H]1O)c1ccc(OCCN2CCOCC2)cc1	4%[44.1 µM]
CCN(CC)c1ccc(C(=O)N2CCC(c3c[nH]c4ccccc34)(c3c[nH]c4ccccc34)CC2)cc1	4µM*
COc1ccccc1C(=O)N1CCCC(n2cc(-c3noc(C)n3)nn2)C1 (stereo not given)	i
Cn1cc(CNc2ccc(-c3nc(-c4cccc(C(F)(F)F)c4)no3)cn2)cn1	i
CN(C)c1cccc(-c2cnc3[nH]cc(CC(=O)N4CCOCC4)c3c2)c1	i
CN1C(=O)c2cccn2CC1CNC(=O)c1n[nH]c(=O)c2ccccc12 (stereo not given)	16%
CC(=O)Nc1cccc(-c2ccnc(-c3nnc(C)n3CCc3ccccc3)c2)c1	7.9µM*
COc1ccc2c(c1)C1(CCN(C(=O)NC3CCCCC3)C1)C(=O)N2C (stereo not given)	i
COCc1cc(C)nc2sc3c(c12)NC(c1ccccc1C(=O)O)N(c1ccc(OC)cc1)C3=O (stereo not given)	i
O=C(CCC[C@@H]1[C@H]2CCCN3CCC[C@@H](CN1C(=O)c1cccnc1)[C@@H]23)N1CCCC1	3%
O=C1CNc2ccc(C(=O)NCc3cc4n(n3)CCCNC4)cc2N1	5%
C=CCN1CC(C(=O)NCc2cccnc2Oc2ccc(C)nc2)CC1=O (stereo not given)	-10%
CCN1CCN(c2ncc3c(n2)CCN(Cc2cc(Br)cs2)C3)CC1	13µM*
CC(C)NC(=O)N1CCOC[C@H]1c1ncc(-c2ccc(OC(F)(F)F)cc2)[nH]1	-14%[44.1 µM]
COCc1nc2nc(-c3ccccc3)c(-c3ccc([S+](C)(=O)[O-])cc3)cc2n1C	-31%[44.1 µM]
O=C(C1CC(=O)N(c2n[nH]c3ccccc23)C1)N1CCN(CCc2ccncc2)CC1 (stereo not given)	-14%
Cc1ccc(-c2noc([C@@H]3Cc4nc[nH]c4CN3Cc3cccs3)n2)cc1	-21%[44.1 µM]
CS(=O)(=O)N1CCC(C2CCN(C(=O)Cc3c[nH]c4ccccc34)C2)CC1 (stereo not given)	i
COC[C@H]1C[C@@H](NC(=O)C2CCCC2)[C@H](O)[C@@H]1O	7%[44.1 µM]
O=C(CCc1conc1-c1ccccc1)NCc1ccccc1F	-19%
CC1=C(c2ccc(C)c(C)c2)S(=O)(=O)N=C1N1CCC(C(=O)Nc2ccc(Cl)cc2)CC1	i
COc1cc(-c2ncccc2C(=O)N2CCCC2)cc(OC)c1OC	-18%
Cc1ccc(CNC(=O)c2ccc3c(c2)N(C(=O)c2ccc(F)cc2)CC3)o1	-12%
COC[C@@H]1CN(C(=O)Cc2cc(C)no2)C[C@H]1c1ccncc1	16%
O=C(Cc1ccc(F)cc1)Nc1cccc(-c2nnc3n2CCCC3)c1	7.1µM*
SMILES	Pf Dd2 growth
COc1ccc(CN2CCC3(CC2)NC(=O)c2ccccc2O3)cc1	13µM*
Cc1nnc(-c2cc(-c3cccc(F)c3)ccn2)n1CCc1ccccc1	-11%[44.1 µM]
Cc1cccc(-n2cc(CN3C[C@@H](NS(C)(=O)=O)[C@H](C(C)C)C3)cn2)c1	-23%
O=C(Nc1ccccc1)[C@H]1CN2CCC1C[C@@H]2Cn1cc(C2(O)CCCCC2)nn1 (stereo not given in full)	i
COc1cc(CNc2ccc3[nH]c(=O)[nH]c3c2)cc(Cl)c1OCc1ccc(F)cc1	-26%
COc1ccc2c(c1)C1(CCN(S(=O)(=O)c3cccc(Cl)c3)C1)C(=O)N2C (stereo not given)	11µM*
CN1C[C@H](NCc2cnn(C)c2)CCC[C@@H](C(=O)NCc2cc(F)cc(F)c2)CC1=O	16%[44.1 µM]
COc1ccc(CN2CCC3(C2)NC(=O)c2ccccc2CO3)cc1 (stereo not given)	-16%
CCN(CC)c1ccc(C(=O)N2CCC(c3ccncc3)CC2)cc1	57%[5.79 µM]
CCCCS(=O)(=O)N1CCC(F)(c2nc(-c3ccccc3)no2)CC1	-1%
CCc1noc([C@@H]2CC(F)(F)CN2C(=O)c2ccc(OC)nc2)n1	35%
CCCN1CCN(CCCNC(=O)c2cc3c(Cl)nc4ccccc4c3s2)CC1	10µM*
COC(=O)c1cc2sc(C)cc2n1Cc1cccc(OC)c1	10µM*
CNC(C)c1ccc(Oc2ccccc2)cc1 (stereo not given)	11µM*
COC(=O)c1ccccc1NC(=O)c1cc(CN2CCCC2)on1	i[5.79 µM]
Cc1cc(NC(=O)CSc2nc3c([nH]c4ccccc43)c(=O)n2-c2ccccc2)no1	-26%
COc1ccc(NC(=O)c2c(C)oc3ccc(O)c(CN4CCN(Cc5ccccc5)CC4)c23)cc1	1.3µM*
CCC(CC)c1cc([C@H]2CN3CC[C@H]2C[C@@H]3CO)nc(-c2ccncc2)n1	7.1µM*
